High-throughput results as filed in PubChem BioAssay.
CRFBP-R2 agonist: agonists of CRF-BP/CRF-R2 complex, primary screen, cell-based, HEK293, calcium dye fluorescence, uHTS; CRF-binding protein / CRF receptor 2 complex (human); calcium dye fluorescence (FLIPR); percent of saturating CRF peptide response; activation, % at 13.2 µM; 0.46% of 350,000 active;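 active = activation of at least 50%, plus an integration ratio under a set limit after plate pattern correction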
PfG6PD inh: PfG6PD enzyme inhibitors, primary screen, biochemical, fluorescence intensity, uHTS; glucose-6-phosphate dehydrogenase-6-phosphogluconolactonase (Plasmodium falciparum 3D7); PfGluPho enzyme, NADPH resazurin-diaphorase fluorescence; inhibition, % at 20 µM; 0.78% of 350,000 active;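 active = inhibition reaching at least a set limit at 20 µM in the primary screen, cut at about 59% in these data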
FAS TE block: FAS thioesterase domain inhibitors, primary screen, biochemical, fluorescence intensity, uHTS; Fatty acid synthase (Homo sapiens), P49327; AID 602261, 2012; 0.67% of 360,000 active; inhibition, % at 15 µM; recombinant FAS-TE, OMFH fluorogenic substrate, fluorescence endpoint;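 active = compounds whose normalised, plate-corrected inhibition of enzyme fluorescence in the single-dose primary screen is 50% or more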
H9c2 protect: cardioprotection against H2O2-induced cell death, primary screen, uHTS, H9c2 cells, ATPLite luminescence | AID 588492, 2011 | protection from H2O2 cell death, % at 20 µM | 0.63% of 360,000 active | H9c2 cardiomyocytes, H2O2 injury protection, 2 h;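 active = compounds giving at least 50% protection of heart cells from peroxide-induced death in the single-dose screen, raw or plate-pattern-corrected value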
aDG glyco act: activators of alpha-DG glycosylation, primary screen, uHTS, Pro5-aDG cells, AlphaScreen | alpha-DG glycosylation AlphaScreen (IIH6); 0% Pro5, 100% B10-LARGE cell signal | activation, % at 10 µM | 0.22% of 360,000 active;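 active = activation of at least 8% versus controls, or a plate z-score of at least 8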;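 also: Pro5 are CHO cells carrying HIG-tagged alpha-DG that lacks glycosylation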
CRFR2-BP antag: antagonists of CRF-BP/CRF-R2 complex, primary screen, cell-based, HEK293, calcium dye fluorescence, uHTS | CRF-induced calcium fluorescence | inhibition, % at 11.8 µM | 0.59% of 350,000 active | AID 588475, 2011;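 active = inhibition of the ligand-induced calcium signal above about 50% at the single tested concentration, limit read from the data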
Of the large screens only hits and unclear results are named; the others gave an inactive call. Hits are enriched below; roughly 3.2% of the tested compounds scored in any of these assays.

Cc1nc2sc3c(NCc4ccco4)ncnc3c2c2c1COC(C)(C)C2	PfG6PD inh 62.3
CCCCCCCOC(=O)C[N+](C)(C)CCOC1CC2CCC1(C)C2(C)C (stereo unspecified)	CRFBP-R2 agonist 111.5
O=C1C=CC(=O)N1	none
Cc1ccc(/C=C2/SC(=S)N(c3ccc(S(=O)(=O)Nc4nccs4)cc3)C2=O)cc1	CRFR2-BP antag 59
O=S(=O)(c1ccccc1)n1ccc2ccccc21	none
O=C(c1ccoc1)N1CCN(c2cc(-c3ccncc3)nc3cc(-c4cccc(Cl)c4)nn23)CC1	H9c2 protect 71
CC1(C(=O)Nc2cccc(OC(F)(F)F)c2)Cc2c(-c3ccc(C(N)=O)cc3)ccnc2O1 (stereo unspecified)	H9c2 protect 55.5 (no result: CRFBP-R2 agonist, PfG6PD inh, CRFR2-BP antag)
COc1ccc(CNC(=O)CN(C)S(=O)(=O)c2ccc3c(c2)n(C)c(=O)c(=O)n3C)cc1	CRFR2-BP antag 69
Cc1cc(C)c(OCCN(C)Cc2ccccc2)c(Br)c1	CRFR2-BP antag 87
O=C(Nc1nnc(-c2ccccc2Cl)o1)c1nc2ccccc2s1	CRFBP-R2 agonist 139.6
Cc1ccc(NC(=O)CCC(=O)N/N=C/c2ccccc2O)cc1	H9c2 protect 52
CCN(CC)CCCN1C=C2C(=O)C(C)(OC(=O)CCC(=O)OC)C(=O)C(Br)=C2C=C1c1ccc(OC)cc1 (stereo unspecified)	none
O=C(COC(=O)c1ccc[n+]([O-])c1)Nc1ccc(Cl)cc1[N+](=O)[O-]	none
COc1ccc(NC(=O)CCSCCc2ccccn2)cc1OC	none
CC(=O)c1ccc(N2CCN(C(=O)c3cccc(Oc4ccccc4)c3)CC2)cc1	CRFR2-BP antag 78
O=C(CN1CCN(c2ncc(C(F)(F)F)cc2Cl)CC1)N1CCN(c2ncc(C(F)(F)F)cc2Cl)CC1	none
Cc1ccc(C(=O)NCCN(C)C)c(C)c1	none
CC(C)=CCN1CCN(Cc2cnc(-c3ccccc3)s2)CC1CCO (stereo unspecified)	none
N#CNC(=Nc1cccc(F)c1)SCc1ccccc1	CRFR2-BP antag 64
CN(C)S(=O)(=O)c1cccc(NC(=O)c2ccc(-n3cncn3)c([N+](=O)[O-])c2)c1	none
COc1ccc(CCN(Cc2cc3ccc(C)cc3n3nnnc23)C(C)=O)cc1OC	none
COc1ccc(O)c(C(=O)c2cc(C#N)c(=O)n(-c3c(C)n(C)n(-c4ccccc4)c3=O)c2)c1	CRFBP-R2 agonist 86
CCOC(=O)c1nc(N2CCN(C(=O)OCC)CC2)c2c3c(sc2n1)CCCC3	H9c2 protect 62
CCOC(=O)C1=NN(C(=O)c2ccco2)C2(CC2)C1	H9c2 protect 72
Cc1ccc(NC(=O)c2nc(S(=O)(=O)Cc3ccccc3)ncc2Cl)cc1	none
COc1ccccc1NC(=S)NC(=O)Cc1ccc(Cl)cc1	CRFBP-R2 agonist 63.4
Cc1ccc(CNC(=O)COC(=O)c2ccc(S(=O)(=O)N(C)C)cc2)cc1	none
Cn1c(-c2c(N)n(CCc3ccccc3)c3nc4ccccc4nc23)nc2ccccc21	CRFBP-R2 agonist 51
N#Cc1c2ccc(O)cc2n2ccccc12	CRFBP-R2 agonist 73, H9c2 protect 69
Nc1c(C(=O)NC2CCCC2)c2nc3ccccc3nc2n1N	H9c2 protect 62
COC(=O)[C@]1(Cc2ccccc2)N[C@H](CN(C)S(=O)(=O)c2ccc(C(F)(F)F)cc2)[C@@H]2C(=O)N(Cc3ccccc3)C(=O)[C@@H]21	none
COc1cccc(-c2nn3c(-c4ccccn4)nnc3s2)c1	H9c2 protect 57
CCn1nc(-c2ccccc2)c2nc3ccccc3nc21	CRFBP-R2 agonist 160
CCOC(=O)C1CCCN(C(=O)c2ccncc2)CC1 (stereo unspecified)	none (no result: CRFBP-R2 agonist, PfG6PD inh, CRFR2-BP antag)
C[C@@H]1Cc2[nH][nH]c(=O)c2[C@H](c2ccc(Cl)cc2)O1	none (no result: CRFBP-R2 agonist, PfG6PD inh, H9c2 protect, CRFR2-BP antag)
Cc1cccc(NC(=O)CS(=O)CC(=O)Nc2cnc3ccccc3c2)c1C (stereo unspecified)	none
CC(=O)Nc1ccc(S(=O)(=O)N2CCC(c3nnc(-c4ccc(C)cc4)o3)CC2)cc1	CRFR2-BP antag 77.4
COC(CNC(=O)C1CCN(S(=O)(=O)c2cccc3nsnc23)CC1)OC	none
O=C(COc1ccccc1Cl)NCCCNC(=O)c1ccco1	none
Cc1cc(N2CCCCC2)nc(NCc2ccccc2)n1	none
CC(=O)c1ccc(NC(=O)CN2C(=O)NC(C)(c3ccc4c(c3)OCCO4)C2=O)cc1 (stereo unspecified)	none
Cc1cc(C)c(S(=O)(=O)n2ccc3ccccc32)c(C)c1	CRFR2-BP antag 58.3
COc1ccc(/C=N/NC(=O)c2nnn(-c3nonc3N)c2-c2cccc(OC)c2)cc1	none
COc1cc(Cl)c(C)cc1NC(=O)c1ccccc1NC(=O)CN1CCN(c2ccccn2)CC1	none
COC(=O)c1ccc(CSc2nc3ccccc3c(=O)n2-c2ccc(OC)c(OC)c2)o1	none
Nc1nc(-c2ccc3c(c2)OCCO3)cs1	CRFR2-BP antag 76
COc1cccc(Cn2nc(C(=O)O)c3ccccc3c2=O)c1	H9c2 protect 64
Cc1ccc(-c2cc3nc(-c4ccccc4)cc(N4CCOCC4)n3n2)cc1	none
COCCN1CCN(c2c3c(nc4cc(-c5cccc(F)c5)nn24)CCC3)CC1	H9c2 protect 86
COc1cc(-c2ccc3cc(OC)c(OC)c(OC)c3c2)cc(OC)c1OC	CRFR2-BP antag 58
N#Cc1cccc(NC(=O)Nc2cccs2)c1	CRFR2-BP antag 107.9
Cc1ccc(C(=O)N/C(=C\c2cn(C)c3ccccc23)C(=O)NCCCN2CCOCC2)cc1	CRFR2-BP antag 101
CCOC(=O)C1=C(C)N=c2s/c(=C/c3ccccc3)c(=O)n2C1c1ccc(OC)c(OC)c1 (stereo unspecified)	none
Cc1ccc2c(cnn2C(=O)CCC(=O)NC2CCCCC2)c1	none
Oc1ccc(Br)cc1C=Nc1ccc(Cl)cc1	H9c2 protect 50
O=C(COC(=O)Cc1ccc(Cl)cc1)Nc1c(F)cccc1F	none
Nc1c(C(=O)N/N=C/c2ccc(F)cc2)oc2nc(-c3ccccc3)cc(-c3ccco3)c12	none
CCN(CC(=O)Nc1ccc(OC)cc1)C(=O)c1cc(-c2cccs2)nn1-c1ccccc1	H9c2 protect 69
O=C(COC(=O)CCc1ccc(S(=O)(=O)N2CCOCC2)cc1)Nc1ccccc1OC(F)F	CRFR2-BP antag 105
Cc1cc(C(=O)CN2C(=O)NC3(CCCC3)C2=O)c(C)n1-c1ccc2c(c1)OCO2	none
CC1=C(C(=O)NCc2ccccn2)C2(CCC(C)CC2)OC1=O (stereo unspecified)	CRFR2-BP antag 65.9
CCOC(=O)CSc1nc(C)cc(=O)[nH]1	none
